According to PubChem BioAssay AID1159580 (chemical genetic matrix, 2015):
Screen size: about 5,500 compounds; about 2,000 (36%) were called active. About 18% were inconclusive and are not listed. Rule as the data show it: active = normalized growth mostly below about 0.91 (no sharp cut-off); inconclusive = no clear call, values can overlap the other calls; inactive = mostly above about 0.92. Some of the results follow.

Assay: chemical genetic growth profiling, strain panel (AID 1159580);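 also: tested at 20 µM; growth read once vehicle control cultures reached saturation at 30 °C; 1 = growth at the plate median or of vehicle wells; lower values mean less growth of the strain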
Conditions: growth OD
[1] = S. cerevisiae deletion strains, locus YAL013W, strain DEP1, active compounds read low
[2] = S. cerevisiae deletion strains, locus YBR229C, strain ROT2, active compounds read low
[3] = S. cerevisiae deletion strains, locus YCL061C, strain MRC1, active compounds read low
[4] = S. cerevisiae deletion strains, locus YDL101C, strain DUN1, active compounds read low
[5] = S. cerevisiae deletion strains, locus YDR150W, strain NUM1, active compounds read low
[6] = S. cerevisiae deletion strains, locus YEL061C, strain CIN8, active compounds read low
[7] = S. cerevisiae deletion strains, locus YGR078C, strain PAC10, active compounds read low
[8] = S. cerevisiae deletion strains, locus YHR030C, strain SLT2, active compounds read low
[9] = S. cerevisiae deletion strains, locus YHR087W, strain rtc3, active compounds read low
[10] = S. cerevisiae deletion strains, locus YJR043C, strain POL32, active compounds read low
[11] = S. cerevisiae deletion strains, locus YJR075W, strain HOC1, active compounds read low
[12] = S. cerevisiae deletion strains, locus YLR039C, strain RIC1, active compounds read low
[13] = S. cerevisiae deletion strains, locus YLR058C, strain SHM2 (second series), active compounds read low
[14] = S. cerevisiae deletion strains, locus YLR085C, strain ARP6, active compounds read low
[15] = S. cerevisiae deletion strains, locus YLR262C, strain YPT6, active compounds read low
[16] = S. cerevisiae deletion strains, locus YML094W, strain GIM5, active compounds read low
[17] = S. cerevisiae deletion strains, locus YMR219W, strain ESC1, active compounds read low
[18] = S. cerevisiae deletion strains, locus YMR263W, strain SAP30, active compounds read low
[19] = S. cerevisiae deletion strains, locus YMR307W, strain GAS1, active compounds read low
[20] = S. cerevisiae deletion strains, locus YNL153C, strain GIM3, active compounds read low
[21] = S. cerevisiae deletion strains, locus YNL298W, strain CLA4 (second series), active compounds read low
[22] = S. cerevisiae deletion strains, locus YNL322C, strain KRE1, active compounds read low
[23] = S. cerevisiae deletion strains, locus YNR030W, strain Alg12, active compounds read low
[24] = S. cerevisiae deletion strains, locus YPL055C, strain LGE1, active compounds read low
[25] = S. cerevisiae deletion strains, locus YPL241C, strain CIN2, active compounds read low
[26] = S. cerevisiae deletion strains, locus YPR135W, strain CTF4, active compounds read low
[27] = S. cerevisiae strains, strain wild type, active compounds read low
[28] = S. cerevisiae deletion strains, locus YHR079C, strain IRE1, active compounds read low
[29] = S. cerevisiae deletion strains, locus YJL095W, strain BCK1, active compounds read low
[30] = S. cerevisiae deletion strains, locus YJR066W, strain TOR1, active compounds read low
[31] = S. cerevisiae deletion strains, locus YLR113W, strain HOG1, active compounds read low
[32] = S. cerevisiae deletion strains, locus YNL183C, strain NPR1, active compounds read low
[33] = S. cerevisiae deletion strains, locus YOR231W, strain MKK1, active compounds read low
[34] = S. cerevisiae deletion strains, locus YPL256C, strain CLN2, active compounds read low

Measured: normalized growth

Cc1cc(=O)n2[nH]cc(C#N)c2n1
inactive: [1] 1 | [2] 1 | [3] 1.02 | [4] 1.01 | [5] 1.04 | [6] 0.999 | [7] 1.01 | [8] 1.09 | [9] 1.01 | [10] 1.02 | [11] 0.995 | S. cerevisiae deletion strains, locus YKL190W, strain CNB1, active compounds read low 0.981 | [12] 1.01 | [13] 1 | [14] 1 | [15] 1.04 | [16] 0.995 | [17] 0.994 | [18] 1.04 | [19] 0.968 | [20] 1.02 | [21] 1.01 | [22] 1 | [23] 1.01 | [24] 1.06 | [25] 0.99 | [26] 1.09 | [27] 0.993

CSC(=CC(=O)c1ccc(Cl)cc1)SC
inactive: [5] 0.888
active: [1] 0.884 | [2] 0.867 | [3] 0.848 | [4] 0.836 | S. cerevisiae deletion strains, locus YDL134C, strain PPH21, active compounds read low 0.747 | [6] 0.74 | [7] 0.872 | S. cerevisiae deletion strains, locus YGR229C, strain SMI1, active compounds read low 0.884 | [8] 0.218 | [9] 0.829 | S. cerevisiae deletion strains, locus YJL187C, strain SWE1, active compounds read low 0.869 | [10] 0.874 | [11] 0.828 | [12] 0.421 | [13] 0.836 | [14] 0.394 | [15] 0.431 | [16] 0.79 | [17] 0.889 | [18] 0.874 | [19] 0.286 | S. cerevisiae deletion strains, locus YNL128W, strain TEP1, active compounds read low 0.888 | [20] 0.879 | [21] 0.645 | [22] 0.895 | [23] 0.765 | [24] 0.771 | [25] 0.685 | [26] 0.352 | [27] 0.811

COC1=C(O)C(=O)c2c(cc3oc(C(C)=O)c(O)c3c2O)C1=O
inactive: [8] 0.986 | [28] 1.01 | [29] 1.03 | [30] 0.957 | [31] 1.04 | [32] 0.973 | [33] 0.999 | [34] 0.973

Cc1csc(NC(=O)Nc2ccc(C(F)(F)F)cc2)c1
inactive: S. cerevisiae deletion strains, locus YAR019C, strain CDC15, active compounds read low 0.971 | S. cerevisiae deletion strains, locus YBL105C, strain PKC1, active compounds read low 0.98 | S. cerevisiae deletion strains, locus YBR135W, strain CKS1, active compounds read low 0.963 | S. cerevisiae deletion strains, locus YBR136W, strain MEC1, active compounds read low 0.98 | S. cerevisiae deletion strains, locus YBR160W, strain CDC28, active compounds read low 0.975 | S. cerevisiae deletion strains, locus YDL017W, strain CDC7, active compounds read low 0.977 | S. cerevisiae deletion strains, locus YDL028C, strain MPS1, active compounds read low 0.981 | [4] 1.02 | S. cerevisiae deletion strains, locus YDL108W, strain KIN28, active compounds read low 0.973 | S. cerevisiae deletion strains, locus YDL132W, strain cdc53, active compounds read low 0.97 | S. cerevisiae deletion strains, locus YDL214C, strain PRR2, active compounds read low 0.783 | S. cerevisiae deletion strains, locus YDR052C, strain DBF4, active compounds read low 0.989 | S. cerevisiae deletion strains, locus YDR054C, strain cdc34, active compounds read low 0.95 | S. cerevisiae deletion strains, locus YDR226W, strain ADK1, active compounds read low 0.975 | S. cerevisiae deletion strains, locus YDR477W, strain SNF1, active compounds read low 0.804 | S. cerevisiae deletion strains, locus YER123W, strain YCK3, active compounds read low 0.735 | S. cerevisiae deletion strains, locus YER133W, strain GLC7, active compounds read low 0.848 | S. cerevisiae deletion strains, locus YFL009W, strain cdc4, active compounds read low 0.97 | S. cerevisiae deletion strains, locus YFL029C, strain CAK1, active compounds read low 0.958 | S. cerevisiae deletion strains, locus YFR003C, strain YPI1, active compounds read low 0.972 | S. cerevisiae deletion strains, locus YFR019W, strain FAB1, active compounds read low 0.801 | S. cerevisiae deletion strains, locus YFR028C, strain CDC14, active compounds read low 0.951 | S. cerevisiae deletion strains, locus YGR040W, strain KSS1, active compounds read low 0.848 | S. cerevisiae deletion strains, locus YGR052W, strain FMP48, active compounds read low 0.946 | S. cerevisiae deletion strains, locus YGR092W, strain DBF2, active compounds read low 0.781 | [8] 0.891 | [28] 0.876 | S. cerevisiae deletion strains, locus YHR082C, strain KSP1, active compounds read low 0.893 | S. cerevisiae deletion strains, locus YIL147C, strain SLN1, active compounds read low 0.978 | [29] 0.896 | S. cerevisiae deletion strains, locus YJL128C, strain PBS2, active compounds read low 0.932 | S. cerevisiae deletion strains, locus YJL157C, strain FAR1, active compounds read low 0.718 | S. cerevisiae deletion strains, locus YJR016C, strain ILV3, active compounds read low 0.978 | S. cerevisiae deletion strains, locus YJR066W, strain TOR1 (second series), active compounds read low 0.848 | [30] 0.935 | S. cerevisiae deletion strains, locus YKL048C, strain ELM1, active compounds read low 0.928 | S. cerevisiae deletion strains, locus YKL067W, strain YNK1, active compounds read low 0.805 | S. cerevisiae deletion strains, locus YKL101W, strain HSL1, active compounds read low 0.821 | S. cerevisiae deletion strains, locus YKL193C, strain SDS22, active compounds read low 0.969 | S. cerevisiae deletion strains, locus YKL203C, strain TOR2, active compounds read low 0.907 | S. cerevisiae deletion strains, locus YLR403W, strain SFP1, active compounds read low 0.704 | S. cerevisiae deletion strains, locus YML070W, strain DAK1, active compounds read low 0.755 | S. cerevisiae deletion strains, locus YMR001C, strain CDC5, active compounds read low 0.966 | S. cerevisiae deletion strains, locus YMR205C, strain PFK2 (second series), active compounds read low 0.832 | S. cerevisiae deletion strains, locus YMR277W, strain FCP1, active compounds read low 0.965 | S. cerevisiae deletion strains, locus YNL006W, strain LST8, active compounds read low 0.99 | S. cerevisiae deletion strains, locus YNL020C, strain ARK1, active compounds read low 0.753 | S. cerevisiae deletion strains, locus YNL161W, strain CBK1, active compounds read low 0.982 | [32] 0.878 | S. cerevisiae deletion strains, locus YNL207W, strain RIO2, active compounds read low 0.965 | S. cerevisiae deletion strains, locus YNL222W, strain SSU72, active compounds read low 0.967 | S. cerevisiae deletion strains, locus YNL307C, strain MCK1 (second series), active compounds read low 0.708 | S. cerevisiae deletion strains, locus YOL078W, strain AVO1, active compounds read low 0.964 | S. cerevisiae deletion strains, locus YOL136C, strain PFK27, active compounds read low 0.739 | S. cerevisiae deletion strains, locus YOR061W, strain CKA2, active compounds read low 0.714 | S. cerevisiae deletion strains, locus YOR119C, strain RIO1, active compounds read low 0.928 | [33] 0.864 | S. cerevisiae deletion strains, locus YOR329C, strain SCD5, active compounds read low 0.978 | S. cerevisiae deletion strains, locus YPL031C, strain PHO85, active compounds read low 0.773 | S. cerevisiae deletion strains, locus YPL153C, strain RAD53, active compounds read low 0.868 | S. cerevisiae deletion strains, locus YPL204W, strain HRR25, active compounds read low 0.902 | S. cerevisiae deletion strains, locus YPL209C, strain IPL1, active compounds read low 0.958 | S. cerevisiae deletion strains, locus YPR025C, strain CCL1, active compounds read low 0.963 | S. cerevisiae deletion strains, locus YPR106W, strain ISR1, active compounds read low 0.971 | S. cerevisiae deletion strains, locus YPR111W, strain DBF20, active compounds read low 0.966 | S. cerevisiae deletion strains, strain NNK1, active compounds read low 0.971 | S. cerevisiae deletion strains, strain TSCII, active compounds read low 0.968
active: S. cerevisiae deletion strains, locus YHR205W, strain SCH9, active compounds read low 0.453 | [31] 0.803 | S. cerevisiae deletion strains, locus YLR133W, strain CKI1, active compounds read low 0.675 | [34] 0.857
